This passage reports composite z-score results from PubChem BioAssay.

For this test, the system named is Lefty1. Description: Lefty1 binders on small-molecule microarrays, primary screen, biochemical, small-molecule microarray, 635/667 nm fluorescence (AID 1139). The following applies: small-molecule microarray binding, fluorescence 635/667; higher = more signal.
In the case of `C=CCOC(=O)[C@H]1[C@@H]2C(=O)O[C@@H](c3ccccc3)[C@@H](c3ccccc3)N2[C@@H](c2ccc(OCCOC(=O)[C@H]3C[C@H]4C(=O)N[C@@H](CC(C)C)C(=O)N4[C@H]3c3ccc(O)cc3)cc2)[C@]12C(=O)Nc1ccccc12`, the composite z-score is 1.39.

As to `CCOC(=O)C1=C[C@@H](C(C)(C)C)N(S(=O)(=O)c2ccc(C)cc2)[C@H]1c1ccc(C#N)cc1`, the composite z-score was found to be 0.307.

As for `C=CCOC(=O)[C@@H]1[C@H]2C(=O)O[C@H](c3ccccc3)[C@H](c3ccccc3)N2[C@H](c2ccc(OCCOC(=O)[C@H]3C[C@H]4C(=O)N[C@@H](CCCCN(C)C)C(=O)N4[C@H]3c3ccc(O)cc3)cc2)[C@@]12C(=O)Nc1ccc(I)cc12`, the composite z-score was found to be 1.58.

For `COC(=O)[C@H](Cc1ccc(O)cc1)N[C@@H](/C=C/C1CC1)[C@H](O)Cc1ccccc1`, the composite z-score came out at 0.389.

In the case of `O=C(NCC(O)CO)C1N=C(c2ccc(OCCCO)cc2)N(c2ccccc2)O1` (stereo not drawn), the composite z-score was 0.876.

The molecule `CCCc1cc2c(n1CCc1ccc(Cl)cc1)C(C)C1CN(C(=O)c3ccccc3)C(C)(C(=O)OC)C21` (stereo not drawn) came in with a composite z-score of -0.766.

The molecule `CC(C)(C)OC(=O)CC[C@]1(C(=O)NCC(O)CO)N=C(c2ccc(OCCCO)cc2)O[C@H]1c1ccccc1N=[N+]=[N-]` (stereo partly drawn) gave a composite z-score of -0.41.

`COc1ccc([Si](C)(C)[C@H]2[C@H](CC(=O)N3CCC[C@H]3CO)O[C@@]3(C(=O)N(Cc4ccc(N5CCCCC5=O)cc4)c4ccccc43)[C@@H]2C)cc1` showed a composite z-score of 1.49.

`CN1C(=O)[C@@H]2[C@@H](CC(COc3ccccc3)=C3[C@@H](CCc4ccccc4)OB(O)C[C@@H]32)C1=O`: the composite z-score was -0.0163.

`CC(C)(C)N1CC=CC23O[C@@H]4C=CCCOC(=O)C4[C@H]2C(=O)N(CCCCCCO)[C@@H]3C1=O` (stereo partly drawn) came in with a composite z-score of -0.0747.

In turn, `O=C1C=C(c2ccccc2)C(=O)C2=C1CC([C@H]1Oc3ccccc3S(=O)(=O)N3CCC[C@@H]13)=CC2` came in with a composite z-score of 0.132.

As for `O=C(NCc1ccc(F)cc1)[C@H]1C[C@H]2C(=O)N3CCC[C@H]3C(=O)N2[C@H]1c1ccc(O)cc1`, the composite z-score is -0.557.

`CC(=O)c1ccc(C(O)C2C=CC3C(=O)N(c4ccccc4)C(=O)C3N2Nc2ccc(C(C)C)cc2)cc1` (stereo not drawn) came in with a composite z-score of -0.212.

In turn, `CCCCC(O)C1C=CC2C(=O)N(c3ccccc3)C(=O)C2N1Nc1ccc([N+](=O)[O-])cc1` (stereo not drawn) registered a composite z-score of 0.264.

`O=C1[C@@H]2[C@@H](CC(COc3ccccc3)=C([C@H](O)CCc3ccccc3)[C@@H]2CO)C(=O)N1Cc1ccccc1` yielded a composite z-score of 0.715.

In turn, `COC(=O)[C@@]1(Cc2ccc(F)cc2)[C@H]2c3cc(C(=O)N(C)C)n(C)c3C[C@H]2CN1C(=O)c1ccccc1` displayed a composite z-score of -0.795.

With `C[N+](C)(C)CCCC[C@@H]1NC(=O)[C@H]2C[C@@H](C(=O)NCCCCCNC(=O)CS)[C@@H](c3cccc(OCCO)c3)N2C1=O`, the composite z-score was -0.383.

In turn, `COC(=O)C[C@H]1O[C@@]2(C[C@@H]1[Si](C)(C)C)C(=O)N(C)c1ccccc12` displayed a composite z-score of 0.453.

Regarding `C=CCOC(=O)[C@H]1[C@@H]2C(=O)O[C@@H](c3ccccc3)[C@@H](c3ccccc3)N2[C@@H](c2ccc(OCCOC(=O)[C@@H]3C[C@@H]4C(=O)N[C@@H](CCCC[N+](C)(C)C)C(=O)N4[C@@H]3c3ccc(O)cc3)cc2)[C@]12C(=O)Nc1ccc(I)cc12`, the composite z-score is 1.01.

Molecule `C=CC[C@@]1(C(=O)OC)N=C(c2ccc(OCCCO)cc2)O[C@@H]1c1ccccc1N=[N+]=[N-]` had a composite z-score of 0.53.

In turn, `C=CC[C@@]1(C(=O)N(C)C)N=C(c2ccc(OCCCO)cc2)O[C@@H]1c1ccccc1CN=[N+]=[N-]` displayed a composite z-score of 0.561.

For `CCCCCC1=C2CNC(CC(C)C)(C(=O)OC)C=C2C(C)C1=O` (stereo not drawn), the composite z-score was -0.145.

Molecule `COc1ccc(C(O)C2C=CC3C(=O)NC(=O)C3N2Nc2ccc(Cl)cc2Cl)c2ccccc12` (stereo not drawn) returned a composite z-score of -0.0846.

In turn, `CCOC(=O)C[C@H]1[C@H](OC(=O)Cc2ccc3c(c2)OCO3)[C@@H](NC(=O)c2ccc3ccccc3n2)c2cc(OCCCO)ccc2N1C(=O)Cc1ccc(OC)cc1` gave a composite z-score of 0.577.

In the case of `CCCCC(O)C1C=CC2C(=O)N(c3ccccc3)C(=O)C2N1Nc1ccccc1` (stereo not drawn), the composite z-score came to 0.173.

`COc1ccc([Si](C)(C)[C@@H]2[C@@H](CC(=O)N3CCC[C@H]3CO)O[C@]3(C(=O)N(Cc4ccc(N5CCOC5=O)cc4)c4ccccc43)[C@H]2C)cc1` returned a composite z-score of 0.646.

For the molecule `CC(C)NC(=O)[C@@]1(c2ccc([N+](=O)[O-])cc2)CC(=O)N(CC23CC4CC(CC(C4)C2)C3)[C@@H]1c1ccc(CO)cc1`, the composite z-score stood at 1.51.

With `C=C(CCCC)/C(=C/C[C@H](OC(C)=O)c1cccc(OCCO)c1)c1cnc2ccccc2c1`, the composite z-score stood at 0.177.
